Several values for one entry are separate records, joined by “and”; a condition that tells them apart may be missing. Equal entries are not always repeated. Where a structure was tested more than once in an assay, its records may differ in their call. Activity calls are given as the source filed them. Entries that show only a call come without a potency. Unless noted, calls come from the whole dose curve; as a rule, active = well fitted curve in the direction sought with a large enough effect in the repeat runs; inconclusive = weak or mixed curves; inactive = no such curve, though single readings can be large; an effect the other way counts as inactive or inconclusive.
Columns and labels:
[1] = qHTS assay to identify small molecule antagonists of the thyroid receptor (TR) signaling pathway - cell viability counter screen (AID 743064); note: nearly all actives have a fitted effect of over 50% in size; note: potency is the fitted concentration of half-maximal effect
Procedure, shortened: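 CellTiter-Fluor readout, 30 min at 37 °C/5% CO2, following 23.5 h incubation of GH3.TRE-Luc cells with test compound and 1 nM T3 (final).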

[2] = qHTS assay to identify small molecule antagonists of the estrogen receptor alpha (ER-alpha) signaling pathway - cell viability counter screen (AID 743074; calls by dose curve;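 note: HEK293 cells carrying ER-alpha-UAS-bla reporter stimulated with 17beta-estradiol; nearly all actives have a fitted effect of over 45% in size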; note: potency is the fitted concentration of half-maximal effect)
[3] = qHTS assay to identify small molecule antagonists of the estrogen receptor alpha (ER-alpha) signaling pathway using the BG1 cell line - cell viability counter screen (AID 743081);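 note: compound given together with 17beta-estradiol as the ER stimulus; nearly all actives have a fitted effect of over 45% in size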; note: potency is the fitted concentration of half-maximal effect
Aromatase (Homo sapiens) = Aromatase (Homo sapiens) (UniProt P11511); assay: qHTS assay to identify aromatase inhibitors (AID 743083); note: nearly all actives have a fitted effect of over 55% in size
Sequence of Aromatase (Homo sapiens) (P11511 whole entry, looked up): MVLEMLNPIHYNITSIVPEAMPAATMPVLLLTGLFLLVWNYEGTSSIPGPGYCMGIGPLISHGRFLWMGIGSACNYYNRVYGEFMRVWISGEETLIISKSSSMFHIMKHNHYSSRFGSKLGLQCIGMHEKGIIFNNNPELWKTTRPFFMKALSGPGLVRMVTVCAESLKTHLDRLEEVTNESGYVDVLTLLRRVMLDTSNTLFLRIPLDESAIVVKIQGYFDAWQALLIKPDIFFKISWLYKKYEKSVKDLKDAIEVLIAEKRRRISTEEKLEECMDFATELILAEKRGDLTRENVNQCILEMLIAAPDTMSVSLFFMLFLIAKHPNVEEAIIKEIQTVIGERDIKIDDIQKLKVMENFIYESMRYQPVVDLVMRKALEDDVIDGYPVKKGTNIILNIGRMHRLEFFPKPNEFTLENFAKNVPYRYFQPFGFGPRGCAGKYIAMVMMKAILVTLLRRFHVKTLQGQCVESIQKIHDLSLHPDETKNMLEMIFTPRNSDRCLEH

[4] = qHTS assay to identify small molecule antagonists of the thyroid receptor (TR) signaling pathway (AID 743065); note: nearly all actives have a fitted effect of over 55% in size; note: potency is the fitted concentration of half-maximal effect
Procedure, shortened: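 Antagonism measured as loss of luciferase signal in GH3 cells stably carrying a TRE-luciferase reporter, co-treated with compound and T3 (1 nM final) for 23.5 h at 37 C. Viability was read in the same well by CellTiter-Fluor.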

[5] = tested on: thyroid hormone receptor (rat, GH3 cells); assay: qHTS assay to identify small molecule agonists of the thyroid receptor (TR) signaling pathway (AID 743066; calls by dose curve)
[6] = molecular target: Estrogen receptor (Homo sapiens) (UniProt P03372); assay: qHTS assay to identify small molecule antagonists of the estrogen receptor alpha (ER-alpha) signaling pathway (AID 743069; active = well fitted curve in the direction sought with a large enough effect in the signal ratio in the repeat runs, not every such curve was filed as active; inconclusive = weak or mixed curves, or effect the other way; inactive = no such curve, though single readings can be large or run the other way; the % refers to the signal ratio; note: potency is the fitted concentration of half-maximal effect)
Sequence of Estrogen receptor (Homo sapiens) (P03372 whole entry, looked up): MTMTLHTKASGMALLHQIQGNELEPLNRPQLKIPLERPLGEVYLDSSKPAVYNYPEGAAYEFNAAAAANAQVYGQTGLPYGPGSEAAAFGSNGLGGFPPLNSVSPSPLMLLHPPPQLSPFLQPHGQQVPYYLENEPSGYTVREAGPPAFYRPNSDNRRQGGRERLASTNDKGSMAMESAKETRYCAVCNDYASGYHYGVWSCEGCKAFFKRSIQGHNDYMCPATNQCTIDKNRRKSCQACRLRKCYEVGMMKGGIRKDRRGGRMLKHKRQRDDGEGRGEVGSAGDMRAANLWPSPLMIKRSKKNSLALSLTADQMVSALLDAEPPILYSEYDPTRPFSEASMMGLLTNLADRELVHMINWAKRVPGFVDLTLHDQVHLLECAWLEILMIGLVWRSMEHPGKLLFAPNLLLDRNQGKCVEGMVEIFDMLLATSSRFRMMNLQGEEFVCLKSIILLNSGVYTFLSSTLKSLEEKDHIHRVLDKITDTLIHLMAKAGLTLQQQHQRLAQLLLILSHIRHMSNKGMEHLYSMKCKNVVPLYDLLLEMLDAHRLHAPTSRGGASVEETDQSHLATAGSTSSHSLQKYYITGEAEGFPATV
Procedure, shortened: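 Compound effects are measured against 17beta-estradiol stimulation in HEK293 cells with a UAS-controlled beta-lactamase reporter for ER-alpha. Exposure lasts 18 hr at 37C; LiveBLAzer B/G FRET substrate follows for 2 hr at room temperature.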

[7] = molecular target: Estrogen receptor (Homo sapiens) (UniProt P03372); assay: qHTS assay to identify small molecule agonists of the estrogen receptor alpha (ER-alpha) signaling pathway (AID 743075; calls by dose curve; note: potency is the fitted concentration of half-maximal effect)
[8] = molecular target: Estrogen receptor (Homo sapiens) (UniProt P03372); assay: qHTS assay to identify small molecule agonists of the estrogen receptor alpha (ER-alpha) signaling pathway using the BG1 cell line (AID 743079); conditions: BG1Luc4E2 cells, ERE-luciferase agonist, 22 h; activation: at 70.3 µM (top of the series); note: nearly all actives have a fitted effect of over 20% in size; note: potency is the fitted concentration of half-maximal effect
[9] = qHTS assay to identify small molecule antagonists of the estrogen receptor alpha (ER-alpha) signaling pathway using the BG1 cell line (AID 743080; calls by dose curve;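 note: BG1 cells stimulated with 17beta-estradiol alongside compound; nearly all actives have a fitted effect of over 25% in size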)
Procedure, shortened: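 BG1Luc4E2, endogenous ER-alpha, 4xERE-luc; 5 d charcoal-stripped FBS, phenol red free; 24 h plating; cpd + 17beta-estradiol 21.5 h, 37 C/5% CO2; CellTiter-Fluor viability 30 min, then ONE-Glo luciferase 30 min RT.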

| Structure (SMILES) | Potency [1] | Potency [2] | Potency [3] | Potency (Aromatase (Homo sapiens)) | Potency [4] | Potency [5] | Potency [6] | Potency [7] | Potency [8] | Potency [9] |
| --- | --- | --- | --- | --- | --- | --- | --- | --- | --- | --- |
| O=C(Cn1c(=O)sc2ccc(Cl)cc21)N1CCN(CCO)CC1 | inactive | inactive | inactive | inactive |  |  |  |  |  |  |
| CCCCCc1ccc(C)cc1O |  | inactive | inactive |  | 26.6 µM (active) | inactive | inactive | inactive | inactive | inactive |
| CC1CS(=O)(=O)CCN1/N=C/c1ccc([N+](=O)[O-])o1 (configuration not stated) |  | inactive | inactive | inactive | inactive | inactive | inactive | inactive | inactive | inactive |
| CN[C@@H]1[C@H](O[C@H]2[C@H](O[C@H]3[C@H](O)[C@@H](O)[C@H](N=C(N)N)[C@@H](O)[C@@H]3N=C(N)N)O[C@@H](C)[C@]2(O)C=O)O[C@@H](CO)[C@H](O)[C@H]1O |  | inactive | inactive | inactive | inactive | inactive | inactive | inactive | inactive | inactive |
| CN(C)C=Nc1c(I)cc(I)c(CCC(=O)O)c1I |  | inactive | inactive | inactive | inactive | inactive | inactive | inactive | inactive | inactive |
| O=C(CCCCCCCCCCCCC1CCCC1)Nc1ccc(S(=O)(=O)c2ccc(NC(=O)CCCCCCCCCCCCC3CCCC3)cc2)cc1 |  | inactive | inactive | inactive | inactive | inactive | inactive | inactive | inactive | inactive |
| CCC(=O)OCC(=O)[C@@]1(OC(=O)CC)[C@H](C)C[C@H]2[C@@H]3CCC4=CC(=O)C=C[C@]4(C)[C@@]3(F)[C@@H](O)C[C@@]21C | inactive | inactive | inactive | inactive |  |  |  |  | inactive |  |
| Nc1ncnc2c1ncn2CCOCP(=O)(O)O |  | inactive | inactive |  | inactive | inactive | inactive | inactive | inactive | inactive |
| CC(C)(C)NCC(O)CSc1nc(-c2ccc(C(N)=O)s2)cs1 (configuration not stated) |  | inactive | inactive | inactive | inactive | inactive | inactive | inactive | inactive | inactive |
| CCCCCCCCCCCCCCCCCC[N+](C)(C)CCC[Si](OC)(OC)OC |  | inactive | inactive | inactive | inactive | inactive | inactive | 23.9 µM [activator] (active) | 5.96 µM (active) | inactive |
| CC1=C(/C=C/C(C)=C/C=C/C(C)=C/C=C/C=C(C)/C=C/C=C(C)/C=C/C2=C(C)C[C@@H](O)CC2(C)C)C(C)(C)C[C@H](O)C1 | 29.8 µM (active) | inactive | inactive |  |  |  |  |  |  |  |
| CN(C)CCC=C1c2ccccc2C(C)(C)c2ccccc21 | 13.3 µM (active) |  | inactive |  |  |  |  |  | inactive | inactive |
| Nc1nc2c(c(=O)[nH]1)N(C=O)C(CNc1ccc(C(=O)N[C@@H](CCC(=O)O)C(=O)O)cc1)CN2 (some centres not stated) | inactive | inactive | inactive | inactive |  |  |  |  |  |  |
| CCC(C)[C@H]1O[C@]2(C=C[C@@H]1C)C[C@@H]1C[C@@H](C/C=C(\C)[C@@H](O[C@H]3C[C@H](OC)[C@@H](O[C@H]4C[C@H](OC)[C@H](NC(C)=O)[C@H](C)O4)[C@H](C)O3)[C@@H](C)/C=C/C=C3\CO[C@@H]4[C@H](O)C(C)=C[C@@H](C(=O)O1)[C@]34O)O2 (some centres not stated) | 2.66 µM (active) and 7.5 µM (active) | 8.49 µM (active) and 26.8 µM (active) | 23.7 µM (active) and inactive | inactive |  |  | 1.69 µM [inconclusive] (active) | inactive |  |  |
| OCCO[C@@H]1[C@@H](O)[C@H](O)[C@@H](CO)O[C@@H]1O | inactive | inactive | inactive | inactive |  |  |  | inactive | inactive |  |
| O=C(OC[C@H]1O[C@](O)(COC(=O)c2cccnc2)[C@@H](OC(=O)c2cccnc2)[C@@H]1OC(=O)c1cccnc1)c1cccnc1 |  | inactive | inactive | inactive | inactive | inactive | inactive | inactive | inactive | inactive |
| CC1(C)S[C@@H]2[C@H](NC(=O)Cc3ccccc3)C(=O)N2[C@H]1C(=O)O | inactive | inactive | inactive | inactive |  |  | inactive | inactive | inactive | inactive |
| CC1=C[C@H](O)CC(C)(C)[C@H]1/C=C/C(C)=C/C=C/C(C)=C/C=C/C=C(C)/C=C/C=C(C)/C=C/C1=C(C)C[C@@H](O)CC1(C)C | 23.7 µM (active) | inactive |  | inactive |  |  |  |  |  |  |
